# Source: PubChem BioAssay (National Center for Advancing Translational Sciences (NCATS))
# D1 potentiator = potentiators of human D1 dopamine receptor | P21728 | HEK293 TREx D1 cells, calcium flux, dopamine EC20 potentiation | potentiation, % at 10 µM | 360,000 compounds, 0.036% hits; in the data active = potentiation above about 30%; also: 0% is about no effect
# Target sequence (P21728 whole entry, looked up): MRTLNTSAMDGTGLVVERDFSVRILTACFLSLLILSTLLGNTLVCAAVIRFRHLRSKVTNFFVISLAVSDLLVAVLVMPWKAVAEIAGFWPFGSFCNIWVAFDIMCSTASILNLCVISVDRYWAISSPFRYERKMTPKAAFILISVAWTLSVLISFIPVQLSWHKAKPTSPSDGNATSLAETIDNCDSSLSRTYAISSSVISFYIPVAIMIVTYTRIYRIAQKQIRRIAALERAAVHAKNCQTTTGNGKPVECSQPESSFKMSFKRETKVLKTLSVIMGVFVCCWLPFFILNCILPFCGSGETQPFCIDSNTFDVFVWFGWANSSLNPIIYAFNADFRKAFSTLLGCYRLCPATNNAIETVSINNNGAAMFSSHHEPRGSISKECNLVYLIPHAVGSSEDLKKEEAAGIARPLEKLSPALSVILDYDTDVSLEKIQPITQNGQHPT
# D1 ag = activates the human D1 dopamine receptor; activation, % at 2 µM; P21728; HEK293 T-REx D1 cells, calcium flux, agonist mode; 360,000 compounds, 1% hits; AID 504660; also: 0% is about no effect
#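 Inducible HEK293 T-REx D1 cells, force-coupled to calcium signalling, were plated at 4000 cells/well with tetracycline and held overnight at 30 C. After no-wash calcium dye loading, compound-evoked calcium rise over 180 s flagged agonists.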
# D1 antagonist = human D1 dopamine receptor antagonism. 360,000 compounds, 3.2% hits. activity change, negative = inhibition, % at 10 µM. HEK293 TREx D1 cells, calcium flux, dopamine EC80; hits give low values; in the data active = activity change below about -30%; also: % is scaled to controls: 0 for no effect and ±100 for the full control effect
#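 Allosteric or orthosteric antagonism assessed as attenuation of the calcium response to EC80 dopamine, added 180 s after compound, in induced HEK293 Trex D1 cells loaded with no-wash calcium dye.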
# TRHR agonist = agonists of human TRH receptor; 360,000 compounds, 0.18% hits; TRHR cells, calcium flux fluo-8, FDSS agonist mode; P34981; activation, % at 2 µM; AID 493084; also: 0% is about no effect
#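 In this calcium-flux screen, cells bearing human TRHR are dye-loaded with fluo-8, baselined for 10 cycles, then exposed to library compounds; positive kinetic calcium responses during the agonist phase mark hits, with TRH as control.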
# TRHR enhancer = TRH receptor (human) allosteric enhancement. P34981. TRHR cells, fluo-8 calcium fluorescence, EC20 TRH enhancement. 360,000 compounds, 0.66% hits. AID 493056. enhancement, % at 2 µM; in the data active = enhancement above about 30%; also: 0% is about no effect
#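 TRHR-expressing cells loaded with fluo-8 calcium dye were read kinetically (ex 480/em 530) during compound addition, then stimulated with an EC20 of TRH (10 nM final). Enhancement of the Gq-mediated intracellular calcium response was scored.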
# Starred values were filed as active, the others as inactive; ! = not confirmed by another sample. Shown are actives, neighbours in structure and some others; about 4.6% of the full set was active somewhere. Rule as the data show it, unless noted: active = activation above about 30%; inactive = the rest.
SMILES,D1 potentiator,D1 ag,D1 antagonist,TRHR agonist,TRHR enhancer
Cc1ccc(NC(=O)c2cc(-c3cccs3)nc3ccccc23)nc1,-11,1,-48*,-1,-2
COc1ccc(Cn2c(=S)[nH]c3cc(C(=O)NCc4cccnc4)ccc3c2=O)cc1,-3,3,10,1,1
N#Cc1nc(Nc2ccc(Br)cc2)nc(NC2CCCC2)n1,-4,7,-29,-2,2
CCOc1ccccc1/C=N/NC(=O)Cc1csc(Nc2cccc(C(F)(F)F)c2)n1,-2,3,7,0,-5
O=C(Nc1ccc(Oc2cccc(C(F)(F)F)c2)nc1)c1ccco1,-1,12,-41*,2,-4
Cc1ccc(S(=O)c2ccc(NC(=O)C3CC3)cc2C#N)cc1 (stereo not given),-9,25,-31*,1,0
CCOC(=O)N1CCC(NC(=O)c2ccc(N3CCC4(CC3)OCCO4)c([N+](=O)[O-])c2)CC1,-7,3,8,0,3
CCOC(=O)c1ccccc1NC(=O)Cn1c(=O)n(Cc2nc(-c3ccccc3)no2)c(=O)c2ccccc21,-1,-1,3,0,-2
COc1ccc(-n2c3c(c(=O)[nH]c2=O)C(NC(C)=O)(C(F)(F)F)C(=O)N3)cc1 (stereo not given),-3,2,-54*!,1,2
CCOC(=O)c1c(S(=O)(=O)N2CCC(C(=O)Nc3cccc(C)n3)CC2)c(C)n(C)c1C,-4,2,10,0,4
CCOc1ccccc1CNC(=O)c1cnc2sc(N3CCOCC3)nn2c1=O,0,0,-12,0,-12
Cc1c(C(=O)N(Cc2ccc(N(C)C)cc2)CC2CCCO2)oc2ccc(Br)cc12 (stereo not given),-2,-1,-17,0,22
O=C(COC(=O)COc1ccc2ccccc2c1)NCC(F)(F)F,3,25,-32*,0,-7
COc1ccc(N2CCN(C(=O)c3cccn3-c3nnc(N4CCCC4)s3)CC2)cc1,-2,3,-4,-1,10
O=[N+]([O-])c1ccccc1CNc1ccc(F)c(Cl)c1,7,-2,-1,-1,2
Cc1cccc(-c2nc(NCCCN3CCOCC3)c3ccccc3n2)c1,3,50*,-7,-1,9
CCN(CC(=O)NCc1ccc(F)cc1)Cc1nc2ccccc2c(=O)[nH]1,-1,0,0,0,2
COc1ccc(-c2nc3cc(NC(=O)c4ccc(C)cc4)ccc3o2)cc1Cl,-2,0,-14,1,-9
COc1ccc(C2=NN(CC(=O)NCCc3ccccc3)C(=O)CC2)cc1,-4,-1,6,-1,6
Cc1cc2c(s1)c1cnn(Cc3ccc(F)c(F)c3F)c(=O)c1n2C,10,1,5,-1,2
CCCCCCc1cc2cc(S(=O)(=O)c3ccc(Cl)cc3)c(=O)oc2cc1O,-2,32*,-6,12,-8
O=C(COC(=O)c1ccccc1C(=O)c1ccc(Cl)c([N+](=O)[O-])c1)NC1CC1,-9,-1,-41*,-1,-8
COc1ccc(CNC(=O)c2ccc(C(C)C)cc2)cc1,-4,3,-47*,-1,-3
O=C(Nc1ccncc1)c1ccc(-c2ccccc2)cc1,-13,18,-39*,0,5
CCN(CC)c1ccc(C=C2C(=O)OC(c3ccccc3)OC2=O)cc1 (stereo not given),0,0,-3,0,6
Oc1ccc(CNCc2ccc3c(c2)OCO3)c2cccnc12,-2,11,11,0,-5
COc1ccc(NC(=O)CSc2ncccc2C(=O)OC(C)C)cc1OC,-8,26,-37*,0,11
CCCCn1c(=O)cc(N2CCOCC2)[nH]c1=O,-7,3,-46*,0,-8
O=C(NC1CC2CCC(C1)N2Cc1ccco1)c1ccccc1 (stereo not given),-25,2,-40*,0,7
